From PubChem BioAssay (Tox21)
A number with no mark means an inactive call. The source made the active and inactive calls. Calls come from the whole dose curve; as a rule, active = well fitted curve in the direction sought with a large enough effect in the repeat runs; inconclusive = weak or mixed curves; inactive = flat fitted curve, though single readings scatter.
% is set by controls: 0 for no effect and ±100 for the full control effect; potency is the fitted concentration of half-maximal effect.

Test: qHTS assay to test for compound auto fluorescence at 535 nm (green) in HepG2 cells (AID 720675)
Settings: green autofluorescence 485/535 nm, 1 h; series mostly up to 91.3 µM; fluorescence, % of fluorescein control: at the top concentration
Source text: National Center for Advancing Translational Sciences [NCATS]
NIH Chemical Genomics Center [NCGC]
U.S. Environmental Protection Agency [EPA]
National Institutes of Environmental Health Sciences [NIEHS]
National Toxicology Program [NTP]
U.S. Food and Drug Administration [FDA]
Compound auto fluorescence often interferes with screening of the compound library against various biological targets and signaling pathways. Some of these compounds may have fluorophoric properties. Such properties may interfere with the assay outputs resulting in false positives and/or negatives. To decrease such complications and ensure the compound activities are relevant in terms of biological response, the Tox21 10K compound library was screened for auto fluorescence.
From the fluorophores used as reporter signals in our screening assays, the auto fluorescence equivalencies of compounds against three fluorophores have been evaluated: Triamterene, Fluorescein and Rose Bengal sodium for blue, green and red fluorescence, respectively. The fluorescence intensities were measured using Excitation/Emission wavelengths at 405/460nm, 485/535nm and 540/590nm for blue, green and red labels, respectively. This assay includes the green fluorescence data.
Tox21 Assay Protocol Summary:
2,000 HepG2 cells in 5 uL of culture medium (MEM containing 10% FBS) per well were dispensed into black wall/clear bottom 1536-well plates using a Multidrop Combi Dispenser (ThermoFisher Scientific, Waltham, MA). The assay plates were incubated overnight at 37 C to allow cell attachment to the well bottom, followed by the transfer of 23 nL compound or DMSO vehicle by a pintool work station (Kalypsys , San Diego, CA). After the assay plates were incubated for 1 hr at 37 C and 5% CO2, fluorescence intensities in the assay plates were measured by an Envision (PerkinElmer, Shelton, CT) plate reader using three labels for measuring blue, green and red fluorescence at […] 460, 535 and 590 nm respectively.
With `O=C(O)[C@H](O)[C@@H](O)C(=O)O` the “fluorescence, % of fluorescein control” value was -0.0644%.
In the case of `CC(=O)[O][Sn]([c]1ccccc1)([c]1ccccc1)[c]1ccccc1`, the “fluorescence, % of fluorescein control” value is reported as 0.0285%.
With `c1ccc(N=NNc2ccccc2)cc1` the Potency was “inactive”.
For `CCOP(=O)(OCC)Oc1cc(C)nc(C(C)C)n1`, the “fluorescence, % of fluorescein control” value was 0.0213%.
In the case of `[F][Sn]([c]1ccccc1)([c]1ccccc1)[c]1ccccc1`, the “fluorescence, % of fluorescein control” value is reported as -0.0654%.
For `CCC(OC(C)=O)C(CC(C)NC)(c1ccccc1)c1ccccc1` (stereo not given), the “fluorescence, % of fluorescein control” value was 0.0122% [at 95.7 µM].
With `CCC(C)Br` (stereo not given) the “fluorescence, % of fluorescein control” value was -0.106% [at 95.7 µM].
In the case of `Cc1nn(-c2cc(NS(C)(=O)=O)c(Cl)cc2Cl)c(=O)n1C(F)F`, the “fluorescence, % of fluorescein control” value is reported as -0.0394%.
With `CCCCN(CCCC)C(=S)S` the “fluorescence, % of fluorescein control” value was -0.0588%.
For `CCn1cc[n+](C)c1` (tested in a mixture with another compound), the “fluorescence, % of fluorescein control” value was 0.0134%.
With `Nc1nc(N)c(N)c(N)n1` the Potency was 31.6 µM (active).
For `COc1ccc2[nH]cc(CCN(C(C)C)C(C)C)c2c1`, the “fluorescence, % of fluorescein control” value was -0.153% [at 95.7 µM].
In the case of `O=C1C(Cl)=C(Cl)C(=O)C(Cl)=C1Cl`, the Potency is reported as “inactive”.
In the case of `Clc1ccc(C(Cl)(Cl)Cl)cc1Cl`, the “fluorescence, % of fluorescein control” value is reported as -0.0289%.
With `CCCCCCC[CH2][Sn]([Cl])([Cl])[CH2]CCCCCCC` the “fluorescence, % of fluorescein control” value was 0.0019%.
In the case of `CCCCc1ccccc1`, the “fluorescence, % of fluorescein control” value is reported as -0.111%.
For `CC(C)C(Br)C(=O)NC(N)=O` (stereo not given), the “fluorescence, % of fluorescein control” value was 0.0028% [at 46 µM].
With `c1cc[n+]2c(c1)-c1cccc[n+]1CC2` the “fluorescence, % of fluorescein control” value was 0.0579% [at 46 µM].
In the case of `CCN(CC)C(=O)N[C@@H]1C=C2c3cccc4[nH]cc(c34)C[C@@H]2N(C)C1`, the “fluorescence, % of fluorescein control” value is reported as 2.07% [at 46 µM].
With `CCCCCCCCCCCCCCn1cc[n+](C)c1` the Potency was “inactive”.
For `CCN(CC)Cc1nccn1-c1ccc([N+](=O)[O-])cc1C(=O)c1ccccc1Cl`, the “fluorescence, % of fluorescein control” value was -0.017% [at 46 µM].
For `CCN(CC)C(=S)S`, the Potency was “inactive”.
In the case of `Oc1cccc(Cl)c1Cl`, the “fluorescence, % of fluorescein control” value is reported as -0.0422%.
For `[O-][Cl+3]([O-])([O-])O`, the “fluorescence, % of fluorescein control” value was -0.101% [at 95.7 µM].
For `CN`, the “fluorescence, % of fluorescein control” value was -0.0142% [at 95.7 µM].
In the case of `C=CCBr`, the “fluorescence, % of fluorescein control” value is reported as -0.0064% [at 95.7 µM].
For `CCC(C)c1cccc(C(C)CC)c1O` (stereo not given), the “fluorescence, % of fluorescein control” value was -0.033%.
With `CCC[CH2][Sn]([CH2]CCC)([CH2]CCC)[CH2]CCC` the “fluorescence, % of fluorescein control” value was -0.0029%.
For `CCOC(=O)CCN(SN(C)C(=O)Oc1cccc2c1OC(C)(C)C2)C(C)C`, the “fluorescence, % of fluorescein control” value was 0.0162%.
In the case of `FC(F)C(F)(F)OCC(Cn1cncn1)c1ccc(Cl)cc1Cl` (stereo not given), the “fluorescence, % of fluorescein control” value is reported as -0.043%.
In the case of `Clc1ccc(C2(Cn3cncn3)OCCO2)c(Cl)c1`, the Potency is reported as “inactive”.
For `O=c1[nH]c(Cl)c(Cl)cc1Cl`, the “fluorescence, % of fluorescein control” value was -0.292%.
With `CCOP(=S)(OCC)SC(CCl)N1C(=O)c2ccccc2C1=O` (stereo not given) the “fluorescence, % of fluorescein control” value was -0.0243%.
With `Cc1c([N+](=O)[O-])cc2c(c1[N+](=O)[O-])C(C)(C)CC2(C)C` the “fluorescence, % of fluorescein control” value was 0.0055%.
For `c1ccc2c(c1)cc1ccc3cccc4ccc2c1c34`, the “fluorescence, % of fluorescein control” value was -0.021% [at 95.7 µM].
For `COc1nc(C)nc(NC(=O)NS(=O)(=O)c2ccccc2Cl)n1`, the “fluorescence, % of fluorescein control” value was 0.103%.
With `CCOP(=S)(OCC)Oc1cc(C)nc(N(CC)CC)n1` the “fluorescence, % of fluorescein control” value was 9e-06%.
With `O=C1C2(Cl)C3(Cl)C4(Cl)C(Cl)(Cl)C5(Cl)C3(Cl)C1(Cl)C5(Cl)C24Cl` (stereo not given) the Potency was “inactive”.
With `O=C(N[C@H]1N=C(c2ccccc2F)c2cccc3c2N(CC3)C1=O)c1cc2ccccc2[nH]1` the “fluorescence, % of fluorescein control” value was 0.094% [at 46 µM].
With `CSC(=O)c1c(C(F)F)nc(C(F)(F)F)c(C(=O)SC)c1CC(C)C` the “fluorescence, % of fluorescein control” value was 0.0649%.
